ChEMBL document CHEMBL2218924, “A broad activity screen in support of a chemogenomic map for kinase signalling research and drug discovery” (Biochem J, 2013)

Columns and labels:
[1] = target: T1, Muscle, skeletal receptor tyrosine-protein kinase (Homo sapiens) (UniProt O15146); settings: at 1 µM
T1 sequence (whole entry): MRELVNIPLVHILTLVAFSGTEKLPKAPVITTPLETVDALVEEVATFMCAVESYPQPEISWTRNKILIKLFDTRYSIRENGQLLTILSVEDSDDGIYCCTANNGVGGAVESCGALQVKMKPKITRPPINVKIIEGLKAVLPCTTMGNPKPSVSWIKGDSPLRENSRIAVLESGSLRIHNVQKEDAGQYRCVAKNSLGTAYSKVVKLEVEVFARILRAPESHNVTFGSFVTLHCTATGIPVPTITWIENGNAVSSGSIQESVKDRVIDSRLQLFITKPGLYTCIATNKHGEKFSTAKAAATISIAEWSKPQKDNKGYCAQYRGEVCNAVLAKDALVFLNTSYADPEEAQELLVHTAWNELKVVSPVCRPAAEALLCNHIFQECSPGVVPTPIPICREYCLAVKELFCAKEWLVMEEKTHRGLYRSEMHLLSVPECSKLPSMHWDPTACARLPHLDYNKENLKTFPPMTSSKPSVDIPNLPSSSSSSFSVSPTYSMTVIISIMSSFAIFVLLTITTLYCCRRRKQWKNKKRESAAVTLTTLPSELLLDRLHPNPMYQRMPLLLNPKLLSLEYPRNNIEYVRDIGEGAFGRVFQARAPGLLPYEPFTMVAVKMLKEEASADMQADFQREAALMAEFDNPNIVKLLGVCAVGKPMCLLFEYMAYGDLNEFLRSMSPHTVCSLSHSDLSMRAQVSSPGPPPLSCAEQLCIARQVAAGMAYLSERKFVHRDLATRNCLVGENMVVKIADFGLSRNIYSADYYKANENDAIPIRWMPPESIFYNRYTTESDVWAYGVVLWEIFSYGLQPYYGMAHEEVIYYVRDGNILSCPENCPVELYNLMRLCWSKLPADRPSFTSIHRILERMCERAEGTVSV

[2] = target: T1, Muscle, skeletal receptor tyrosine-protein kinase (Homo sapiens); settings: at 10 µM
[3] = target: T2, Serine/threonine-protein kinase Nek11 (Homo sapiens) (UniProt Q8NG66); settings: at 1 µM
T2 sequence (whole entry): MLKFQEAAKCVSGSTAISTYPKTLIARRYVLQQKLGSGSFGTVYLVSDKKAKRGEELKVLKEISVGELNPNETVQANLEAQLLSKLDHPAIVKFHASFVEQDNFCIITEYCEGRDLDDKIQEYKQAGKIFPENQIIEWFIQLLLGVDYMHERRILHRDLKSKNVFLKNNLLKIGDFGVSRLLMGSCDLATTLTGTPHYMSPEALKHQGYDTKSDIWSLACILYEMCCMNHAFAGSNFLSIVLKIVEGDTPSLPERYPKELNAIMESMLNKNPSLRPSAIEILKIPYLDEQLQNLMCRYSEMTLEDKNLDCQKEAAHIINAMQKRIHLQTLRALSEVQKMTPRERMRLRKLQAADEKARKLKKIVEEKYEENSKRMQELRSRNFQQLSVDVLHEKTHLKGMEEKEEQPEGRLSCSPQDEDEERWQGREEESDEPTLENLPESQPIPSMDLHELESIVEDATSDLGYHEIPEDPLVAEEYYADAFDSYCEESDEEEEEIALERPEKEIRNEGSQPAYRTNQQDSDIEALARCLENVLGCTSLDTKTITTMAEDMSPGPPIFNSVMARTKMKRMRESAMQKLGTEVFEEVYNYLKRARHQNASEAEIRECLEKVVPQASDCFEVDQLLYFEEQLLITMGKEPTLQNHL

[4] = target: T2, Serine/threonine-protein kinase Nek11 (Homo sapiens); settings: at 10 µM
[5] = target: T3, Serine/threonine-protein kinase Nek2 (Homo sapiens) (UniProt P51955); settings: at 1 µM
T3 sequence (whole entry): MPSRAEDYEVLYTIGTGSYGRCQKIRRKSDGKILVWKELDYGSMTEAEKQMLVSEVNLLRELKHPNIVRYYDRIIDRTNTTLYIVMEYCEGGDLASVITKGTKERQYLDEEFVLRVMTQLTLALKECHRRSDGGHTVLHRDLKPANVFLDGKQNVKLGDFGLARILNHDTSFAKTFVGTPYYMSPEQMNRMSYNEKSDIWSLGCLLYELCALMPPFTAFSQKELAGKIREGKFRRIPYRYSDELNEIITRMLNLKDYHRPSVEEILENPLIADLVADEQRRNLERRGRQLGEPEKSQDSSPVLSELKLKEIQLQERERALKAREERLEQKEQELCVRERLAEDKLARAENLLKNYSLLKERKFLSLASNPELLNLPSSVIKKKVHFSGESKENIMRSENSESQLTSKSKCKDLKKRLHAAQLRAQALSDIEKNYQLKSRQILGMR

[6] = target: T3, Serine/threonine-protein kinase Nek2 (Homo sapiens); settings: at 10 µM
[7] = target: Serine/threonine-protein kinase tousled-like 2 (Homo sapiens) (UniProt Q86UE8); settings: at 1 µM
Chain of Serine/threonine-protein kinase tousled-like 2 (Homo sapiens) (Q86UE8 whole entry, looked up): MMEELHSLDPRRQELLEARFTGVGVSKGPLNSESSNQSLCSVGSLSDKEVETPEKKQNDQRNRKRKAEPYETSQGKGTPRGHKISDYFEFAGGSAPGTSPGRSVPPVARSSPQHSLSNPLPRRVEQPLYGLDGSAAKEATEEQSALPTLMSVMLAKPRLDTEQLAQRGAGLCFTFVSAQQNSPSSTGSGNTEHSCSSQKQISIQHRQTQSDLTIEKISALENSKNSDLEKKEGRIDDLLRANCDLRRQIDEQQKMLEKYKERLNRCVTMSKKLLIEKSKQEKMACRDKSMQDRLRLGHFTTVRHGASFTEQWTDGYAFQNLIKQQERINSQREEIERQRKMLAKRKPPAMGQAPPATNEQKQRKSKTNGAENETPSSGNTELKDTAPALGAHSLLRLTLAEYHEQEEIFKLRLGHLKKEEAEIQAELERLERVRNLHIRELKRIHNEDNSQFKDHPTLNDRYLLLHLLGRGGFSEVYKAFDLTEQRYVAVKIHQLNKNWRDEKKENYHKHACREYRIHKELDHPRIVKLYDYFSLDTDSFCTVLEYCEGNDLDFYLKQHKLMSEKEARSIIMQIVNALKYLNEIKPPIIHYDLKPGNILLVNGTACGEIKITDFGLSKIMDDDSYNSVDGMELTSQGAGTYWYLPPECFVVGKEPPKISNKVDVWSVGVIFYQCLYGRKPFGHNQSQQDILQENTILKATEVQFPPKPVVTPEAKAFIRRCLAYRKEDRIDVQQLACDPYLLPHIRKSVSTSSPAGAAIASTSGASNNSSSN

[8] = target: Serine/threonine-protein kinase tousled-like 2 (Homo sapiens) (UniProt Q86UE8); settings: at 10 µM
[9] = target: T4, Serine/threonine-protein kinase Nek3 (Homo sapiens) (UniProt P51956); settings: at 1 µM
T4 sequence (whole entry): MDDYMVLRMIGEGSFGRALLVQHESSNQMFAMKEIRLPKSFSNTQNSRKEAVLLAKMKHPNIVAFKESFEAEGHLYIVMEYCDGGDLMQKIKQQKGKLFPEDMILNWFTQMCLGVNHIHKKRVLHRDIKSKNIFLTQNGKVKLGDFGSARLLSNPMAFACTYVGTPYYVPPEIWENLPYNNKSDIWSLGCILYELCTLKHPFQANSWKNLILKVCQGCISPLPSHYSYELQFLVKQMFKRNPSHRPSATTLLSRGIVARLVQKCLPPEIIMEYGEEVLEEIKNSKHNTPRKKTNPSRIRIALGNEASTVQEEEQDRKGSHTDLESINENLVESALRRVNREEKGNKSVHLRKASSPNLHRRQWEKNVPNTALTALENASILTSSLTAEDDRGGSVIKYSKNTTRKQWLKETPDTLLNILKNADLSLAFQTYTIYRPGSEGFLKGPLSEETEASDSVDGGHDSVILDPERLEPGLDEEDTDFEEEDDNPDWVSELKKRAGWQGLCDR

[10] = target: T4, Serine/threonine-protein kinase Nek3 (Homo sapiens); settings: at 10 µM

Row | SMILES | residual activity [1] | residual activity [2] | residual activity [3] | residual activity [4] | residual activity [5] | residual activity [6] | residual activity [7] | residual activity [8] | residual activity [9] | residual activity [10]
1 | COc1ccc(Cl)cc1NC(=O)Nc1cc(C)nc2ccccc12 | 97% | 71% | 79% | 93% | 78% | 86% | 97% | 95% |  | 
2 | CC(C)[C@H](CO)Nc1nc(Nc2cc(N)cc(Cl)c2)c2ncn(C(C)C)c2n1 | 62% | 10% | 84% | 48% |  | 76% | 95% | 73% | 85% | 70%
3 | COc1ccc2c(c1)c(C1=C(c3c[nH]c4ccccc34)C(=O)NC1=O)cn2CCCN(C)C | 96% | 65% | 50% | 48% | 76% |  | 21% | 2% |  | 
4 | CCN1/C(=C/C(C)=O)Sc2ccc(OC)cc21 | 82% | 75% | 49% | 60% |  |  |  |  |  | 
5 | CC(C)c1nn(-c2c(Cl)cccc2Cl)c2nc(Cc3ccc(OCCO)cc3)[nH]c(=O)c12 | 96% | 87% | 63% | 70% | 90% | 87% | 80% | 37% | 86% | 89%
6 | CSc1nc(-c2ccc(F)cc2)c(-c2ccnc(NC(C)c3ccccc3)c2)[nH]1 (configuration not stated) | 98% | 81% | 83% | 54% | 99% | 102% |  |  | 95% | 90%
7 | c1ccc(-c2cnc(Nc3ccc(OCCN4CCCC4)cc3)s2)cc1 | 4% | 0% | 81% | 76% |  |  | 105% | 81% | 115% | 76%
8 | O=c1cc(N2CCNCC2)oc2c(-c3ccccc3)cccc12 | 92% | 78% | 104% | 105% | 84% | 92% |  | 91% | 101% | 76%
9 | O=C1NC(=O)C(c2cn(CCCn3ccnc3)c3ccccc23)=C1Nc1ccccc1 | 77% | 65% | 59% | 44% |  |  | 44% | 7% | 110% | 104%
10 | COc1cc2nccc(Oc3ccc(NC(=S)NC(=O)c4ccccc4C)cc3)c2cc1OC | 81% | 56% | 99% | 87% | 78% | 82% | 101% | 85% |  | 60%
11 | Cn1c2ccccc2c2c3c(c4c5ccccc5n(CCC#N)c4c21)CNC3=O | 32% | 37% | 49% | 60% | 76% | 82% |  |  | 100% | 
12 | O=C1Cc2c([nH]c3ccc([N+](=O)[O-])cc23)-c2ccccc2N1 | 70% | 72% | 74% | 79% |  |  |  |  |  | 
13 | O=C1Nc2ccccc2/C1=C\c1c(Cl)[nH]c2ccccc12 | 78% | 70% | 64% | 29% |  | 77% |  | 76% | 82% | 
14 | Cn1sc(=O)n(Cc2ccccc2)c1=O | 73% | 86% | 43% | 62% | 95% | 87% | 84% | 80% | 83% | 97%
15 | CCN(CC)CCNC(=O)c1c(C)[nH]c(/C=C2\C(=O)Nc3ccc(Cl)cc32)c1C | 3% | 0% | 80% | 31% | 67% | 18% | 69% | 14% |  | 
16 | O=S(=O)(NCCNC/C=C/c1ccc(Br)cc1)c1cccc2cnccc12 | 81% | 76% | 69% | 69% |  |  |  |  |  | 
17 | O=C1C(Cl)=C(N2C(=O)CCC2=O)C(=O)c2ccccc21 | 76% | 84% | 41% | 33% | 93% | 89% | 94% | 95% | 74% | 87%
18 | CCCC(=O)Oc1ccc2[nH]c(C(=O)c3cc4ccccc4[nH]3)cc2c1 | 95% | 76% | 75% | 89% | 71% | 103% | 100% | 90% | 98% | 79%
19 | CN(C)S(=O)(=O)c1ccc2c(c1)/C(=C/c1cc3c([nH]1)CCCC3)C(=O)N2 | 53% | 47% | 47% | 63% | 97% | 100% | 98% | 95% | 88% | 94%
20 | NC(=O)Nc1sc(-c2ccc(F)cc2)cc1C(N)=O | 62% | 15% | 25% | 5% | 87% | 58% | 72% | 27% | 69% | 48%
21 | O=c1cc(N2CCOCC2)oc2c1ccc1ccccc12 | 100% | 87% | 98% | 75% | 79% | 84% | 101% | 92% |  | 79%
22 | O=C(NC(NC(=S)Nc1ccc(F)c([N+](=O)[O-])c1)C(Cl)(Cl)Cl)C(c1ccccc1)c1ccccc1 (configuration not stated) | 85% | 98% | 86% | 49% | 90% | 88% | 99% | 94% | 94% | 89%
23 | O=C(c1cc2cc(O)ccc2[nH]1)c1cc2cc(O)ccc2[nH]1 | 43% | 4% | 54% | 38% | 77% | 73% | 81% | 32% | 111% | 72%
24 | CCCCc1c(-c2ccc(OC)cc2)[nH]c2nccnc12 | 88% | 87% | 80% | 81% |  | 83% | 87% | 86% | 87% | 
